Results reported in PubChem BioAssay (NCATS).
Inconclusive results are not listed. The source made the active and inactive calls. The call rests on the fitted dose curve; in most records, active means well fitted curve in the direction sought with a large enough effect; inconclusive means small, poorly fitted or top-dose-only effect, or another doubt; inactive means no such curve, though single readings can be large; an effect the other way counts as inactive or inconclusive.

Assays:
[1] = qHTS Screen of the MIPE 4.0 Collection Against Ewings Sarcoma (RDES) (AID 1259252); further: nearly all actives have a fitted effect of over 35% in size; further: potency means the concentration at half of the fitted maximal effect
In short: (§1)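 Measured: ATP luminescence (CellTiter-Glo) 10 min after reagent addition, following 48 h drug treatment. Relative luciferase units converted to percent activity, with no-cell wells as full and DMSO wells as zero inhibition.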

[2] = qHTS Screen of the MIPE 4.0 Collection Against Ewings Sarcoma (TC71) (AID 1259253); further: nearly all actives have a fitted effect of over 40% in size; further: potency means the concentration at half of the fitted maximal effect
In short: as §1

[3] = qHTS Screen of the MIPE 4.0 Collection Against Ewings Sarcoma (EW8) (AID 1259255); further: nearly all actives have a fitted effect of over 35% in size; further: potency means the concentration at half of the fitted maximal effect
In short: as §1

[4] = P-glycoprotein substrates identified in KB-3-1 adenocarcinoma cell line, qHTS therapeutic library screen (AID 1346986); further: nearly all actives have a fitted effect of over 60% in size;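 further: potency means the concentration at half of the fitted maximal effect; potency is for cytotoxicity meaning loss of cell viability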
In short: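 Using luminescence to quantify ATP, parental and P-gp-overexpressing KB cells were compared after 72 h compound titration. KB-8-5-11 was also run with the P-gp inhibitor tariquidar.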

[5] = P-glycoprotein substrates identified in KB-8-5-11 adenocarcinoma cell line, qHTS therapeutic library screen (AID 1346987); further: nearly all actives have a fitted effect of over 65% in size; further: potency means the concentration at half of the fitted maximal effect
In short: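 In this qHTS, P-gp-rich KB-8-5-11 cells received library compounds across a concentration range. Viability was quantified by luminescence after 72 h at 37 degree C.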

[6] = NS1 protein of Zika virus - qHTS assay to identify small molecule inhibitors in human HEK 293 cells (AID 1347053); further: nearly all actives have a fitted effect of over 55% in size; further: potency means the concentration at half of the fitted maximal effect
In short: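 In this cell-based screen, HEK 293 cultures received compound for one hour before Zika MR766 at MOI = 0.5. NS1 was quantified 24 hours later by TR-FRET, normalized to virus-free wells and infected wells.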

[7] = qHTS Screen of the MIPE 4.0 Collection Against Ewings Sarcoma (TC32) (AID 1259256); further: nearly all actives have a fitted effect of over 45% in size; further: potency means the concentration at half of the fitted maximal effect
In short: as §1

[8] = Identifying Small Molecule Inhibitors of Pancreatic Cancer Stem Cells (A2780, Spheroid) (AID 1259357); conditions: Potency: A2780 spheroid viability;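 further: spheroids pre-formed over 14 days in stem cell medium on hydrogel; compound exposure lasted 48 h before the ATP luminescence read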
In short: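 Endpoint: ATP-based luminescence, 48 h drug exposure. Bortezomib at 9.2 uM final as full-kill control; DMSO vehicle as negative control; activity normalized between vehicle and cell-free wells.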

[9] = Identifying Small Molecule Inhibitors of Pancreatic Cancer Stem Cells (Panc1, Adherent) (AID 1259362); conditions: Potency: viability;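 further: compound exposure lasted 48 h before the viability read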
In short: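 Adherent (2D) versus sphere (3D) formats; spheres generated 14 d in SCM beforehand. Compound transferred by pin tool after 4 h, 48 h incubation, CellTiter-Glo endpoint.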

[10] = qHTS assay to identify small molecule inhibitors of chordoma cells - UCH-2 (AID 1259356); further: series mostly up to about 46 µM

Measured: Potency

Nc1ncnc2c1ncn2[C@@H]1O[C@H](CO)[C@@H](O)[C@@H]1O
active: [1] 16.6 µM | [2] 6.62 µM | [3] 5.26 µM
inactive: [4] | [5] | [6]

CN(C)c1ccc(-c2nc3ncc(Cl)c(N4CCN(CC(=O)Nc5nccs5)CC4)c3[nH]2)cc1
active: [1] 20.9 µM | [2] 18.7 µM | [3] 16.6 µM
inactive: [4] | [5]

CCCCC(F)(F)[C@@]1(O)CC[C@H]2[C@H](CC(=O)[C@@H]2CCCCCCC(=O)O)O1
active: [1] 2.64 µM | [2] 2.96 µM | [3] 3.32 µM | [7] 2.96 µM
inactive: [6]

O=C(Nc1ncc(SCCN2CCCC2)s1)[C@]1(c2ccc(S(=O)(=O)C3CC3)cc2)C[C@@H]1C1CCCCC1
active: [1] 13.2 µM | [2] 23.5 µM | [3] 13.2 µM

CN[C@@H]1CN(c2ccc3c(=O)c(C(=O)O)cn(-c4nccs4)c3n2)C[C@@H]1OC
active: [1] 1.29 µM | [2] 0.645 µM | [3] 0.323 µM

C[C@@H]1C[C@H]2[C@@H]3CCC4=CC(=O)C=C[C@]4(C)[C@@]3(F)[C@@H](O)C[C@]2(C)[C@@]1(O)C(=O)CO
inactive: [1] | [2] | [3] | [7] | [5]

CCCCCCCCCCCCCC(=O)N[C@H](CO)[C@H](O)c1ccc([N+](=O)[O-])cc1
inactive: [1] | [2] | [3] | [8] | [9] | [5]

CN1CCc2c(n(Cc3ccc(C(=O)NO)cc3)c3ccccc23)C1
inactive: [6]
active: [1] 14.8 µM | [2] 18.7 µM | [3] 16.6 µM | [7] 13.2 µM

NCC1CCC(C(=O)O)CC1 (stereo not drawn)
active: [2] 9.35 µM
inactive: [1] | [3] | [10] | [5]

O=C(O)C1=CC(O)C(O)[C@H](O)C1 (stereo partly drawn)
inactive: [1] | [2] | [3] | [7] | [5]

O=c1[nH]c(=O)n([C@H]2C[C@@H](O)[C@@H](CO)O2)cc1C(F)(F)F
active: [1] 5.26 µM | [2] 1.87 µM | [3] 3.32 µM | [7] 1.32 µM

CC1(C)C(N(O)C(=O)Nc2ccc(Cl)cc2)N(c2ccc(Cl)cc2)C(=O)N1CC(=O)NN=CC=Cc1ccc([N+](=O)[O-])o1 (stereo not drawn)
active: [1] 26.4 µM | [2] 18.7 µM | [3] 14.8 µM | [7] 18.7 µM
inactive: [5] | [6]

C[C@@H]1O[C@@H](O[C@H]2CC[C@@]3(C)[C@H](CC[C@@H]4[C@H]3C[C@@H](O)[C@]3(C)[C@@H](C5=CC(=O)OC5)CC[C@]43O)C2)C[C@H](O)[C@@H]1O[C@H]1C[C@H](O)[C@H](O[C@H]2C[C@H](O)[C@@H](O)[C@@H](C)O2)[C@H](C)O1 (stereo in doubt)
active: [1] 0.34 µM | [2] 0.241 µM | [3] 0.215 µM | [7] 0.241 µM | [6] 0.136 µM

NC(=O)c1ncn([C@@H]2O[C@H](CO)[C@@H](O)[C@@H]2O)n1
inactive: [1] | [2] | [3] | [7] | [5]

Cc1ccccc1C(=O)c1ccc(Nc2ccc(Br)cc2N)cc1Cl
active: [1] 23.5 µM | [2] 16.6 µM | [3] 23.5 µM | [4] 14.6 µM | [5] 20.6 µM | [6] 9.35 µM

CC[C@H](C)n1cc(C)c2c(C(=O)NCc3c(C)cc(C)[nH]c3=O)cc(-c3ccc(N4CCNCC4)nc3)cc21
active: [1] 23.5 µM | [2] 11.8 µM | [7] 18.7 µM

C=C1c2cccc(O)c2C(O)=C2C(=O)[C@@]3(O)C(O)=C(C(N)=O)C(=O)[C@@H](N(C)C)[C@@H]3[C@@H](O)[C@H]12
active: [1] 20.9 µM | [2] 20.9 µM | [3] 23.5 µM
inactive: [5] | [6]

O=C(c1ccc(C(=O)N2CCC(N3CCCC3)CC2)c(Nc2ccccc2)c1)N1CCC(N2CCCC2)CC1
inactive: [5]
active: [1] 16.6 µM | [2] 7.43 µM | [3] 6.62 µM

Cc1[nH]c(C=C2C(=O)Nc3ccc(S(=O)(=O)N(C)c4cccc(Cl)c4)cc32)c(C)c1C(=O)N1CCN(C)CC1
active: [1] 26.4 µM | [2] 26.4 µM | [3] 26.4 µM
inactive: [6]

COc1cc2ncn(-c3cc(OCc4ccccc4S(C)(=O)=O)c(C#N)s3)c2cc1OC
inactive: [3] | [5] | [6]
active: [1] 16.6 µM | [2] 3.32 µM

COc1cc(CNC(=O)CCCCC=CC(C)C)ccc1O
inactive: [5]
active: [1] 5.9 µM | [2] 16.6 µM | [3] 6.62 µM

O=c1[nH]nc(OCCCc2ccc(Cl)cc2)c(NCc2cccnc2)c1Br
active: [1] 18.7 µM | [2] 16.6 µM | [3] 13.2 µM
inactive: [6]

CC[C@H]1OC(=O)[C@H](C)[C@@H](O[C@H]2C[C@@](C)(OC)[C@@H](O)[C@H](C)O2)[C@H](C)[C@@H](O[C@@H]2O[C@H](C)C[C@H](N(C)C)[C@H]2O)[C@](C)(O)C[C@H](C)C(=NOCOCCOC)[C@H](C)[C@@H](O)[C@]1(C)O
inactive: [1] | [2] | [3] | [5] | [6]
